From PubChem BioAssay (NCI) come the findings set out here.

About 83,000 compounds went through this panel and 20% of them were active in at least one assay; those are over-represented in the sample as a whole.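 A percent growth of 40 corresponds to 60% growth inhibition; 0 means no net growth; -100 means all cells died. Active threshold: below 10.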 A number with no mark means an inactive call. Activity calls are given as the source filed them.

The first experiment concerns MDA-MB-231 breast. In words: NCI-60 one-dose screen, 48 h (100 = growth as untreated, 0 = no growth, -100 = all killed). Conditions: 10 µM unless noted.
As for `NCCNc1nc2ccccc2c2c(=O)c3cc(F)cc(Cl)c3sc12`, the growth was -79.2% (active).

As to `C=C1C(=O)O[C@H]2[C@H]1CC/C(COC(=O)/C=C\C(=O)O)=C\CC[C@@]1(C)O[C@@H]21`, the growth was 103%.

With `COc1ccccc1C(=O)/C=C/c1ccccc1`, the growth was 97.6%.

In the case of `Cn1cc([C@@H]2Nc3ccc4[nH]ncc4c3[C@H]3[C@H]4CCC(C4)[C@H]32)c(C(F)(F)F)n1`, the growth is 61.6%.

On to `N#Cc1c(N)nc2c(c1N)C(c1ccc(F)cc1)c1ccc(N)cc1O2` (centres undefined), for which the growth is 118%.

`O=C(CN1C=NC2C(N3CCOCC3)=NC=NC21)c1ccc(Br)cc1` (centres undefined): the growth is 105%.

`CCCCN1CCN(c2ccc3nc(-c4ccc5nc(-c6ccc(OCC)cc6)[nH]c5c4)[nH]c3c2)CC1`: the growth was 111%.

Take `CCN(CCO)CCNc1ccc(C)c2sc3cc(Cl)ccc3c(=O)c12`: the growth was -42.8% (active).

Regarding `Cc1nn(-c2nc3ccccc3[nH]2)c2c1C(c1ccc(OCC(N)=O)cc1)CC(=O)N2` (centres undefined), the growth is 103%.

With `COC(=O)/C(CCC=C(C)C)=C1\[C@@H](OC(C)=O)C[C@@]2(C)[C@H]1C[C@@H](O)[C@H]1[C@@]3(C)CC[C@H](NCCO)[C@@H](C)[C@@H]3CC[C@@]12C`, the growth was 106%.

`CCCc1c(C)c2sc(=O)[nH]c2[nH]c1=O`: the growth was 105%.

Take `O=C(/C=C/c1ccc(Cl)cc1)c1ccc(Nc2nc(NCCO)nc(Nc3ccc(Cl)cc3)n2)cc1`: the growth was 62.4%.

With `COc1cccc2c(=O)c3c(sc12)c(NCCCNCCO)nc1ccccc13`, the growth was 23.9%.

Consider `CCCCc1ccc(NS(=O)(=O)c2cc3c4c(c2)CCN4C(=O)CC3)cc1`, for which the growth was 35.7%.

`O=C1/C(=C/c2ccc(O)cc2)COc2ccc(O)cc21`: the growth is 107%.

Regarding `Cc1cc(Nc2ccc(OCc3ccccc3)cc2)nc2cc(O)ccc12`, the growth is 37.7%.

As to `O=C(c1nc2ccccc2[nH]1)C1[C@@H](c2cccc(O)c2)C2CC3CCCCC3N2[C@@]12C(=O)Nc1cc(Cl)ccc12` (some centres undefined), the growth was 34.7%.

`O=c1oc2ccc(Br)cc2c(=O)n1-c1ccc(Br)cc1F`: the growth is -27.2% (active).

Regarding `O=C(/C=C/c1ccc(C(F)(F)F)cc1)c1ccc(Nc2nc(NCCO)nc(N3CCOCC3)n2)cc1`, the growth was 46.7%.

`C#CCn1cc(C=C2C(=O)N(C)C(=O)N(C)C2=O)c2cc(Cl)ccc21`: the growth was 105%.

For `COc1ccc(/C=C2/SC(=O)N(CC(=O)N3CCN(c4cc5c(cc4F)c(=O)c(C(=O)O)cn5C4CC4)CC3)C2=O)cc1`, the growth was 103%.

On to `CCOC(=O)C1=C(C)N=c2s/c(=C\c3ccccc3O)c(=O)n2C1c1ccc(OC)c2ccccc12` (centres undefined), for which the growth was -38.9% (active).

Regarding `Nc1ccc(-c2ccc(-c3ccccc3N)c3[nH]c4ccccc4c23)cc1`, the growth is 36.2%.

As for `CCOC(=O)c1c2c(n3cccc(Cl)c13)C(=O)c1ncccc1C2=O`, the growth is 24.9%.

Take `O=C(Nc1ccc(C23CC4CC(CC(c5ccccc5)(C4)C2)C3)cc1)c1cccs1`: the growth was 87.5%.

Take `Cc1ccc2sc3c(NCCCNCCO)nc4ccccc4c3c(=O)c2c1`: the growth was 23.8%.

For `COc1ccccc1N1CCN(C(CNS(=O)(=O)c2ccc(Cl)cc2)c2cccnc2)CC1` (centres undefined), the growth was 71%.

Consider `O=C(Nc1ccc(N2CCNCC2)cn1)c1[nH]ncc1Nc1ncnc2sc3c(c12)CCC3`, for which the growth is -48.9% (active).

Turning to `O=C(/C=C/c1cccc(Cl)c1)OCc1ccc2cc1OCC#C/C=C\C#CCO2`, the growth is 90.7%.

On to `C[n+]1c2ccccc2nc2ccc(NCCO)cc21`, for which the growth was 77.2%.

Take `Nc1nc2c(ncn2[C@@H]2O[C@H](CS)[C@@H](O)[C@H]2O)c(=O)[nH]1`: the growth was 99.3%.

With `Cn1c(C(=O)c2cccc3ccccc23)nc2ccccc21`, the growth was 29.1%.

In the case of `CC/C(=C(\CC)c1ccc(OCC[N+](C)(C)C)cc1)c1ccc(OC)cc1`, the growth was 71.9%.

`O=C(Nc1ccc(F)cc1F)c1cc(I)ccc1O`: the growth was 35.2%.

On to `CC(C)Cn1c2c(c(=S)[nH]c1=O)CCC2`, for which the growth is 101%.

Turning to `CNCCNc1nc2ccccc2c2c(=O)c3cccc(C)c3sc12`, the growth is -18% (active).

Take `COC(=O)c1c2c(c(C)[n+]([O-])c1C)C(=O)C(NCc1ccc(F)c(F)c1)=CC2=O`: the growth was -2.52% (active).

Consider `O=C(Cn1cc(COc2ncnc3c2cnn3-c2ccccc2)nn1)Nc1ccccn1`, for which the growth was 85.2%.

The test system of a further experiment is RXF 393 renal. Described as above. Conditions: 10 µM unless noted.
For `NCCNc1nc2ccccc2c2c(=O)c3cc(F)cc(Cl)c3sc12`, the growth is 67%.

Turning to `C=C1C(=O)O[C@H]2[C@H]1CC/C(COC(=O)/C=C\C(=O)O)=C\CC[C@@]1(C)O[C@@H]21`, the growth is 111%.

With `Cn1cc([C@@H]2Nc3ccc4[nH]ncc4c3[C@H]3[C@H]4CCC(C4)[C@H]32)c(C(F)(F)F)n1`, the growth was 53.4%.

As to `N#Cc1c(N)nc2c(c1N)C(c1ccc(F)cc1)c1ccc(N)cc1O2` (centres undefined), the growth is 92.3%.

In the case of `O=C(CN1C=NC2C(N3CCOCC3)=NC=NC21)c1ccc(Br)cc1` (centres undefined), the growth is 103%.

Turning to `CCCCN1CCN(c2ccc3nc(-c4ccc5nc(-c6ccc(OCC)cc6)[nH]c5c4)[nH]c3c2)CC1`, the growth is 36.9%.

Take `CCN(CCO)CCNc1ccc(C)c2sc3cc(Cl)ccc3c(=O)c12`: the growth is 5.22% (active).

For `COC(=O)/C(CCC=C(C)C)=C1\[C@@H](OC(C)=O)C[C@@]2(C)[C@H]1C[C@@H](O)[C@H]1[C@@]3(C)CC[C@H](NCCO)[C@@H](C)[C@@H]3CC[C@@]12C`, the growth was 109%.

Consider `CCCc1c(C)c2sc(=O)[nH]c2[nH]c1=O`, for which the growth is 107%.

Regarding `O=C(/C=C/c1ccc(Cl)cc1)c1ccc(Nc2nc(NCCO)nc(Nc3ccc(Cl)cc3)n2)cc1`, the growth was 54.3%.

In the case of `COc1cccc2c(=O)c3c(sc12)c(NCCCNCCO)nc1ccccc13`, the growth was 44.5%.

Regarding `CCCCc1ccc(NS(=O)(=O)c2cc3c4c(c2)CCN4C(=O)CC3)cc1`, the growth is 32.5%.

With `O=C1/C(=C/c2ccc(O)cc2)COc2ccc(O)cc21`, the growth is 125%.

For `Cc1cc(Nc2ccc(OCc3ccccc3)cc2)nc2cc(O)ccc12`, the growth is 93.7%.

As to `O=C(c1nc2ccccc2[nH]1)C1[C@@H](c2cccc(O)c2)C2CC3CCCCC3N2[C@@]12C(=O)Nc1cc(Cl)ccc12` (some centres undefined), the growth was 1.99% (active).

In the case of `O=c1oc2ccc(Br)cc2c(=O)n1-c1ccc(Br)cc1F`, the growth was -11.5% (active).

On to `O=C(/C=C/c1ccc(C(F)(F)F)cc1)c1ccc(Nc2nc(NCCO)nc(N3CCOCC3)n2)cc1`, for which the growth is 73.9%.

Regarding `C#CCn1cc(C=C2C(=O)N(C)C(=O)N(C)C2=O)c2cc(Cl)ccc21`, the growth was 103%.

Consider `COc1ccc(/C=C2/SC(=O)N(CC(=O)N3CCN(c4cc5c(cc4F)c(=O)c(C(=O)O)cn5C4CC4)CC3)C2=O)cc1`, for which the growth is 117%.

Turning to `CCOC(=O)C1=C(C)N=c2s/c(=C\c3ccccc3O)c(=O)n2C1c1ccc(OC)c2ccccc12` (centres undefined), the growth is -20.6% (active).

With `Nc1ccc(-c2ccc(-c3ccccc3N)c3[nH]c4ccccc4c23)cc1`, the growth is 24.5%.

Regarding `O=C(Nc1ccc(C23CC4CC(CC(c5ccccc5)(C4)C2)C3)cc1)c1cccs1`, the growth is 77.5%.

On to `Cc1ccc2sc3c(NCCCNCCO)nc4ccccc4c3c(=O)c2c1`, for which the growth is 44.5%.

As for `COc1ccccc1N1CCN(C(CNS(=O)(=O)c2ccc(Cl)cc2)c2cccnc2)CC1` (centres undefined), the growth is 36.3%.

For `CCn1c(-c2nonc2Nc2ccc(OC)cc2)nc2ccccc21`, the growth was 120%.

`O=C(Nc1ccc(N2CCNCC2)cn1)c1[nH]ncc1Nc1ncnc2sc3c(c12)CCC3`: the growth was 18.6%.

Take `O=C(/C=C/c1cccc(Cl)c1)OCc1ccc2cc1OCC#C/C=C\C#CCO2`: the growth was 101%.

In the case of `C[n+]1c2ccccc2nc2ccc(NCCO)cc21`, the growth is 83.2%.

As for `Nc1nc2c(ncn2[C@@H]2O[C@H](CS)[C@@H](O)[C@H]2O)c(=O)[nH]1`, the growth was 111%.

As to `Cn1c(C(=O)c2cccc3ccccc23)nc2ccccc21`, the growth is 13.5%.

With `CC/C(=C(\CC)c1ccc(OCC[N+](C)(C)C)cc1)c1ccc(OC)cc1`, the growth is 29%.

On to `O=C(Nc1ccc(F)cc1F)c1cc(I)ccc1O`, for which the growth was -1.12% (active).

With `CC(C)Cn1c2c(c(=S)[nH]c1=O)CCC2`, the growth is 109%.

With `CNCCNc1nc2ccccc2c2c(=O)c3cccc(C)c3sc12`, the growth is 50.8%.

With `COC(=O)c1c2c(c(C)[n+]([O-])c1C)C(=O)C(NCc1ccc(F)c(F)c1)=CC2=O`, the growth was 32.2%.

Regarding `O=C(Cn1cc(COc2ncnc3c2cnn3-c2ccccc2)nn1)Nc1ccccn1`, the growth was 112%.
